CD11b adhes inh: blocks human CD11b/CD18 adhesion to fibrinogen | inhibition, % at 10 µM | P05107+P11215 | K562 CD11b/CD18 adhesion to fibrinogen, ATPlite luminescence; Mn2+ added to activate the integrin | 93,000 compounds, 0.54% hits | AID 1497;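 active means primary inhibition of 50% or more at 10 µM, then 40% or more on retest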
Target sequence (P05107 whole entry, looked up, other chains not shown): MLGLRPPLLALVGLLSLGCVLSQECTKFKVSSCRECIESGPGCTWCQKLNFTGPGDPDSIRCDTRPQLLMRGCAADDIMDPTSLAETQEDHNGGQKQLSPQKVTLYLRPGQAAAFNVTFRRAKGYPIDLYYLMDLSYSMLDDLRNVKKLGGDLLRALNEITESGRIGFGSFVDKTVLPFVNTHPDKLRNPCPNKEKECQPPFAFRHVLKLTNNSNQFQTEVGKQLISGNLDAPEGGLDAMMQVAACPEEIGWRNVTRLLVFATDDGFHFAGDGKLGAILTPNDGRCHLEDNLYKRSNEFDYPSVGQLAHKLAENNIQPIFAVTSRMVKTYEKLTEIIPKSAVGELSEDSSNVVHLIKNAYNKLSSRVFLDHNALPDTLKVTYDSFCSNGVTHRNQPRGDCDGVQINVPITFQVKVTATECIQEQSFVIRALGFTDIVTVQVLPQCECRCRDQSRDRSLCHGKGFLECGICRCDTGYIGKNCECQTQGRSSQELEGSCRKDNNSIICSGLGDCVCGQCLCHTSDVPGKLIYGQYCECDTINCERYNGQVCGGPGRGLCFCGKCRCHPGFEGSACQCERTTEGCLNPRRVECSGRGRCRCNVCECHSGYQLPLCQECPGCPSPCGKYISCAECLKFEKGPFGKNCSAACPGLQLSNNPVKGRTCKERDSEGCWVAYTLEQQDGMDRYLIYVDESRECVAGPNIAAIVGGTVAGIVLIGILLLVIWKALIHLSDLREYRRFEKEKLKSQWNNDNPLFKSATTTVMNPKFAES
Cav3 T inh: human Cav3.2 channel inhibition, primary screen | O95180 | Cav3.2-expressing cells, Fluo-4 calcium fluorescence FDSS; hits give low values | B-score at 10 µM | 100,000 compounds, 4% hits;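 active means single-dose well whose peak fluorescence ratio is a statistical outlier from its plate by either plate-standardised score or position-corrected B-score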
MRP1 act: activators of MRP-1; H69AR cells + doxorubicin, viability rescue, CellTiter-Glo; viability increase, % at 10 µM; 140,000 compounds, 0.61% hits; AID 799;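 active means viability gain under doxorubicin at or above a set limit, the compound median plus 3 SD, cut at about 4.7% in these data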;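 further: MRP-1 overexpressing cells given doxorubicin 25 µM after compound pretreatment; 18-22 h compound pretreatment then 72 h with doxorubicin before readout; 0% = doxorubicin-only wells and 100% = vehicle-treated cells without doxorubicin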
MRP reversal: compounds reversing MRP-mediated drug resistance | H69AR cells + 2 uM doxorubicin, CellTiter-Glo, 72 h | differential viability (reversal), % at 10 µM | 85,000 compounds, 0.04% hits;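 active means viability drop by adding the cancer drug above about 55%, with treated viability meeting a 40% cutoff, limit read from the data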;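 further: viability without doxorubicin minus viability with 2 µM doxorubicin for each compound; larger differential means the compound sensitizes cells more to doxorubicin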
CD11b adhes enh: enhancers of human CD11b/CD18 binding to fibrinogen. 93,000 compounds, 0.07% hits. P05107+P11215. K562 CD11b/CD18 adhesion to fibrinogen, ATPlite luminescence. activation, % at 10 µM. AID 1499;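 active means 10 µM primary screen giving 50% or more activity, confirmed by 40% or more on retest at that dose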
PTK2B oligo ant: Pyk2 (human) oligomerization antagonism. z-score (the deposit names both 25 µM and 10 µM). Q293 cells, Pyk2 FERM NanoBiT luminescence; hits give low values. 99,000 compounds, 0.83% hits. Q14289. AID 1347419;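 active means Z-score of -3 or lower, scaled per plate to the spread of control and sample wells; inactive means z-score above -3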;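 further: negative z-score means lost luminescence so less FERM oligomerization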
Active calls of the source: *. Most compounds without a hit are left out; they make up all but 4.1% or so of the library.

COC(=O)C1C(=O)C2=C(CC1C)NC(C)=C(C(=O)OCCOc1ccccc1)C2c1ccc(C)o1 (stereo unspecified) was read as Cav3 T inh -5.15*, MRP1 act -2.0, MRP reversal -4.8 and PTK2B oligo ant -3.87*.
`C=CCOC(=O)C1=C(C)OC(N)=C(C#N)C1c1c(C)nn(-c2ccccc2)c1Cl` (stereo unspecified) gave CD11b adhes inh 20.1, Cav3 T inh -9.18*, MRP1 act -2.4, MRP reversal -42.6, CD11b adhes enh -2.8 and PTK2B oligo ant -1.92.
For CCc1ccc(NC(=O)CCNS(=O)(=O)c2cccc3nsnc23)cc1 the results were CD11b adhes inh 14.3, Cav3 T inh 0.178, MRP1 act -0.8, MRP reversal 9.2, CD11b adhes enh -5.3 and PTK2B oligo ant 1.
For CC(C)(C)OC(=O)N[C@@H](Cc1c[nH]c2ccccc12)c1nnc(SCC(N)=O)o1 the results were CD11b adhes inh 23.7, Cav3 T inh 0.0789, MRP1 act -1.2, MRP reversal 7.5, CD11b adhes enh 4.0 and PTK2B oligo ant -0.01.
Screening Cc1ccc(S(=O)(=O)NCC(=O)N2CCCC2)cc1 returned CD11b adhes inh 2.6, Cav3 T inh -1.23, MRP1 act -0.7, MRP reversal -0.3, CD11b adhes enh -4.0 and PTK2B oligo ant 0.09.
For N#Cc1c(NC(=O)CSc2ccccn2)oc(-c2ccccc2)c1-c1ccccc1 the results were CD11b adhes inh 9.0, Cav3 T inh -6.43*, MRP1 act -2.3, MRP reversal 2.1, CD11b adhes enh -1.9 and PTK2B oligo ant -1.5.
For CN(CC(=O)Nc1ccc(C#N)cc1)Cc1ccc(Cl)cc1Cl the results were CD11b adhes inh 12.2, Cav3 T inh -4.2*, MRP1 act -3.0, CD11b adhes enh -2.1 and PTK2B oligo ant -0.44.
`Cc1cc(=O)[nH]c(SCC(=O)Nc2nnc(CC(C)C)s2)n1` gave CD11b adhes inh 8.9, Cav3 T inh -3.87, MRP1 act -0.4, MRP reversal 6.9, CD11b adhes enh -4.6 and PTK2B oligo ant 1.05.
For N=c1n(CCN2CCOCC2)c2ccccc2n1CC(=O)c1ccc(Cl)c(Cl)c1 the results were CD11b adhes inh 22.8, Cav3 T inh -4.65*, MRP1 act -4.9, MRP reversal -3.1, CD11b adhes enh 0.9 and PTK2B oligo ant 2.
`CCOC(=O)c1c(NC(=O)CSc2nnnn2-c2ccc(OC)cc2)sc(C)c1C` gave CD11b adhes inh 63.4*, Cav3 T inh 0.886, MRP1 act -3.2, MRP reversal -2.7, CD11b adhes enh -6.3 and PTK2B oligo ant 0.47.
O=C1CCCC2=C1C(c1ccsc1)CC(=O)N2c1nnc(SCc2ccccc2)s1 (stereo unspecified) was read as CD11b adhes inh 4.8, Cav3 T inh -5.48*, MRP1 act 2.0 and CD11b adhes enh -1.6.
`O=c1oc2c(CN3CCOCC3)c(O)ccc2c2c1CCC2` gave CD11b adhes inh -2.8, Cav3 T inh -0.0535, MRP1 act -1.6, MRP reversal 11.2, CD11b adhes enh 3.3 and PTK2B oligo ant -0.35.
CCCN1CCN(CCCNC(=O)CCNC(=O)Cn2ccc3ccccc3c2=O)CC1 was read as CD11b adhes inh 8.4, Cav3 T inh 0.312, MRP1 act 0.8, MRP reversal 3.7, CD11b adhes enh -3.2 and PTK2B oligo ant 0.43.
`Cn1c(C(=O)N2CCN(C(=O)c3ccco3)CC2)cc2c(=O)n3ccccc3nc21` gave CD11b adhes inh -29.0, Cav3 T inh -0.734, MRP1 act -2.9, MRP reversal -4.9, CD11b adhes enh 0.8 and PTK2B oligo ant 0.62.
COc1ccccc1CNC(=O)C1CC(=O)N(c2ccc(C)c(C)c2)C1 (stereo unspecified) was read as CD11b adhes inh -2.0, Cav3 T inh 0.534, MRP1 act -2.6, MRP reversal 4.2, CD11b adhes enh -2.1 and PTK2B oligo ant -0.17.
For CCCNC(=O)CSC1=N/C(=C/c2ccc(F)cc2)C(=O)N1CC the results were MRP1 act -0.2.
CCOc1cc(S(=O)(=O)Nc2ccc(CC)cc2)ccc1Cl was read as CD11b adhes inh 76.5, Cav3 T inh -2.91, MRP1 act -0.9, MRP reversal 6.7, CD11b adhes enh -4.4 and PTK2B oligo ant -2.36.
Screening Cc1cccc(C)c1N=Cc1c(O)n(-c2nccs2)c(=O)c2ccccc12 returned CD11b adhes inh 7.2, MRP1 act 6.2* and CD11b adhes enh 5.4.
For Cc1ccc(NC(=O)Cn2nc(C)cc2C)cc1 the results were CD11b adhes inh -9.4, Cav3 T inh 0.599, MRP1 act -0.5, MRP reversal 8.3, CD11b adhes enh -3.0 and PTK2B oligo ant -0.45.
`Cc1ccc(NC(=O)C(=O)NCCN2CCN(C(=O)C(c3ccccc3)c3ccccc3)CC2)cc1` gave Cav3 T inh -0.905, MRP1 act 0.9 and PTK2B oligo ant 0.3.
`CCc1nnc(NC(=O)c2sc3nc4cc(C)ccc4cc3c2N)s1` gave CD11b adhes inh -11.3, MRP1 act -2.2, CD11b adhes enh 100.3* and PTK2B oligo ant 1.6.
For CSCCC(C(=O)O)N1C(=O)c2ccc(C(=O)O)cc2C1=O (stereo unspecified) the results were CD11b adhes inh 9.8, Cav3 T inh 0.293, MRP1 act -0.3, CD11b adhes enh -0.8 and PTK2B oligo ant 0.36.
COc1ccc(N2CCN(CCCn3c(=S)[nH]c4ncccc4c3=O)CC2)cc1 was read as CD11b adhes inh 62.1*, Cav3 T inh 1.4, MRP1 act -2.0, MRP reversal 33.3, CD11b adhes enh 2.7 and PTK2B oligo ant 0.4.
`Cc1csc(NC(=O)CSc2ncnc3c2cnn3-c2ccccc2Cl)n1` gave CD11b adhes inh 13.0, Cav3 T inh -5.54*, MRP1 act -4.9, MRP reversal 3.6, CD11b adhes enh 3.6 and PTK2B oligo ant -1.84.
For CCOC(=O)c1ccc(NC(=O)C(CC)(CC)C(=O)OCC)cc1 the results were CD11b adhes inh -12.3, Cav3 T inh -0.952, MRP1 act 2.9, MRP reversal 21.1, CD11b adhes enh 2.8 and PTK2B oligo ant -0.94.
For Cc1ccc(N(CC(=O)Nc2cc(Cl)ccc2Oc2ccccc2)S(C)(=O)=O)cc1C the results were CD11b adhes inh -18.2, Cav3 T inh -5.85*, MRP1 act -6.0, CD11b adhes enh -0.6 and PTK2B oligo ant -2.55.
`COc1ccc(CNC(=O)Oc2ccccc2)cc1Cl` gave CD11b adhes inh 6.1, Cav3 T inh -5.19*, MRP1 act 1.7, MRP reversal 6.6, CD11b adhes enh -2.5 and PTK2B oligo ant 0.24.
Screening O=C(Nc1cc(C(F)(F)F)ccc1Cl)C(Sc1cccc[n+]1[O-])c1ccccc1 (stereo unspecified) returned MRP1 act -2.7.
`N#C/C(=C/c1ccc(N2CCCCCC2)o1)c1ccc(Cl)cc1` gave CD11b adhes inh 1.1, Cav3 T inh -5.72*, MRP1 act -1.3, MRP reversal -20.2, CD11b adhes enh 1.9 and PTK2B oligo ant -0.27.
Cc1ccc(OCc2nnc(SCC(=O)c3ccccc3)n2Cc2ccco2)cc1 was read as CD11b adhes inh -0.2, Cav3 T inh -4.54*, MRP1 act -0.9, CD11b adhes enh -5.3 and PTK2B oligo ant -0.56.
